# COUP-TFII inh = blocks human COUP-TFII nuclear receptor; P24468; HEK293T NGFI-A luciferase reporter, luminescence; inhibition, % at 8.6 µM; 370,000 tested, 0.7% active;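 active = inhibition above a per-plate cutoff, mean inhibition of test wells between control levels plus 3 SD, cut at about 38% in these data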;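 also: cells cotransfected with COUP-TFII expression vector driving the NGFI-A reporter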
# SRC1 inh = human NCOA1 inhibition; HEK293 GAL4-SRC1 luciferase reporter, luminescence; 360,000 tested, 0.12% active; inhibition, % at 3.6 µM; Q15788; AID 588354;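 active = inhibition above the campaign mean plus 3 SD, with each screening campaign given its own cutoff, cut at about 60% in these data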
# Target sequence (Q15788 whole entry, looked up, the tested form may be a part): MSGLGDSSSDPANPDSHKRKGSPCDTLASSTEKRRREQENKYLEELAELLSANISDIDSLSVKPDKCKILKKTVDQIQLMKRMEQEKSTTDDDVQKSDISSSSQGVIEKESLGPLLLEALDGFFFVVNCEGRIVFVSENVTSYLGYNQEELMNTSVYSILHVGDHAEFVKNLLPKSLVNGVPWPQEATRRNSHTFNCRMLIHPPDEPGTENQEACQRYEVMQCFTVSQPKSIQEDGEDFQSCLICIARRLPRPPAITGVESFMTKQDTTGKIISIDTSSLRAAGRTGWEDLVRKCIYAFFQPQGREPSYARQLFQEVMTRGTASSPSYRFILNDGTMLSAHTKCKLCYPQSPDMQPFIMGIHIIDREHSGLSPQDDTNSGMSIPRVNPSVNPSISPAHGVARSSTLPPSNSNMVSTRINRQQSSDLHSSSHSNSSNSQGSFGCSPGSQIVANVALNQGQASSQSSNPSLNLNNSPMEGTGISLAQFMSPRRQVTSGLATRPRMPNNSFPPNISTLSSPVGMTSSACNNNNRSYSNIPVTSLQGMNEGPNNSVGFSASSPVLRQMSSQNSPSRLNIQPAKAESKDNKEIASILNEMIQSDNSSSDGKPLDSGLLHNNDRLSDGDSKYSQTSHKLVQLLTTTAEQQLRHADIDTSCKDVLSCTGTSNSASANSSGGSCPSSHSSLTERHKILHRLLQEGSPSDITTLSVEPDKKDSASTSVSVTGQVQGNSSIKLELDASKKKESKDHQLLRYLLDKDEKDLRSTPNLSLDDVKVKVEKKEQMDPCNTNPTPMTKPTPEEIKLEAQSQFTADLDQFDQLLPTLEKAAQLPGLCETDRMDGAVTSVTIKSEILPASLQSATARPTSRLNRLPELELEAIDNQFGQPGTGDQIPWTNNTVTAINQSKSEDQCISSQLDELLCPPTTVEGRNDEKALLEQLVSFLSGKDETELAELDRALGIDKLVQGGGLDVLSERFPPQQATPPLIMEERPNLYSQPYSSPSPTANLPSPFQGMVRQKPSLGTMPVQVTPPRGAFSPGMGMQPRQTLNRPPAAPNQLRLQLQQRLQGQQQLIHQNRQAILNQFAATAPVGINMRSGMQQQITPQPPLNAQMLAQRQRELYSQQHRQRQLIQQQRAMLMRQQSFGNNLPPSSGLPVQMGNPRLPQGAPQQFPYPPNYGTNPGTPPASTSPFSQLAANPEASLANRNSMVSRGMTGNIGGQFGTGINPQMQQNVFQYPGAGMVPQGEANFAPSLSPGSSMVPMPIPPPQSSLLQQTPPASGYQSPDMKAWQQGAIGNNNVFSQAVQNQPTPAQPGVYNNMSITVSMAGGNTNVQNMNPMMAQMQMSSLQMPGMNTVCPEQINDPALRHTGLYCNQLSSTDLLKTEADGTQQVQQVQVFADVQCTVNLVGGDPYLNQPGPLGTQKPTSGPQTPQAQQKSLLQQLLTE
# NR5A2 inv ag = suppresses constitutive activity of human LRH-1 | O00482 | HEK293T StAR-luciferase reporter, LRH-1 transfected, 24 h | inhibition, % at 3.6 µM | 360,000 tested, 0.13% active;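 active = inhibition above the mean inhibition of all tested compounds plus 3 SD, cut at about 73% in these data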
# GalR3 antag = blocks the human galanin receptor 3; inhibition, % at 3 µM; O60755; HEK293 GalR3-CNG cAMP membrane potential fluorescence; galR3 body fused to GalR1 C-terminus; 360,000 tested, 0.44% active;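 active = inhibition above the screen-wide average plus 3 SD, cut at about 13% in these data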;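 also: forskolin and galanin both at EC90 stimulate the cells; cAMP rise reported by CNG channel membrane potential dye signal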
# NCOA3 inh = inhibits human SRC3 coactivator | Q9Y6Q9 | HEK293 GAL4-SRC3 luciferase reporter, luminescence | inhibition, % at 3.6 µM | 360,000 tested, 0.17% active;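 active = inhibition above a per-campaign cutoff, the mean of all compounds plus 3 SD, cut at about 60% in these data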;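 also: higher means less SRC3-driven luciferase light from the GAL4 reporter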
# SRC2 inh = inhibits human steroid receptor coactivator 2; Q15596; HEK293 GAL4-SRC2 luciferase reporter, luminescence; inhibition, % at 9 µM; 370,000 tested, 0.17% active;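 active = inhibition above the mean inhibition of all tested compounds plus 3 SD, set per campaign, cut at about 52% in these data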
# Hits are given with their value; - = inactive; . = not tested or not shown; ! = not confirmed by another sample. In the library only some 1.1% were active in any assay of this set; here they are far more common.
SMILES,COUP-TFII inh,SRC1 inh,NR5A2 inv ag,GalR3 antag,NCOA3 inh,SRC2 inh
CCN(CC)c1ccc2cc(NC(=O)CCC(=O)O)c(=O)oc2c1,83,-,-,-,-,85
CC(=NNC(=S)Nc1cccc(Cl)c1)c1ccccn1,-,-,-,-,67.3,-
CCCOc1ncnc2c1[nH]c1ccc(OC)cc12,-,-,-,-,-,-
Cc1ccc(SCc2cc(=O)[nH]c(Nc3nc(C)c4ccc(C)cc4n3)n2)cc1,-,-,-,-,-,-
C[C@@H]1CN([C@@H](C)CO)C(=O)CCCn2cc(nn2)CO[C@H]1CN(C)C(=O)Nc1cccc2ccccc12,-,.,.,-,.,-
O=[N+]([O-])c1ccc(NC(c2ccccc2)c2ccc3cccnc3c2O)cc1 (stereo not drawn),-,72.7,-,-,86.7,-
CCCCOc1ccc(C(=O)C(CN2CCOCC2)c2ccccc2)cc1 (stereo not drawn),-,-,-,-,-,-
COc1ccccc1CNC(=O)C1CCCN1S(=O)(=O)c1ccc2c(c1)C(C)(C)C(=O)N2C (stereo not drawn),-,-,-,-,-,-
Nc1ncc([N+](=O)[O-])c(N2CCCCCC2)n1,-,65,-,-,-,-
CC(C)C[C@@H](CN)NC(=O)c1nc[nH]c1C(=O)N[C@@H](C)C(=O)CNC[C@H](C)NC(=O)c1nc[nH]c1C(=O)N[C@@H](Cc1ccccc1)C(=O)O,-,-,-,-,-,-
N#Cc1cc2c(nc1SC1CC(=O)N(c3ccccc3)C1=O)CCC2 (stereo not drawn),.,-,-,.,77.4,.
CCOc1ccccc1NC(=O)c1ccc(CN2CCc3ccccc3C2)cc1,-,-,-,-,-,-
O=c1[nH]c(=O)n(C2C[C@H](O)[C@@H](CO)O2)cc1C(F)(F)F (stereo partly drawn),-,75,-,-,73,-
O=C(Nc1ccc(CN2CCS(=O)(=O)CC2)cc1)c1ccc(F)cc1,-,-,-,-,-,-
COc1ccc(C(=O)N/N=C/c2cc(Br)ccc2O)cc1OC,-,-,-,-,64,-
Cc1cc(C)nc(-n2nc(C)cc2Nc2ccccc2)n1,-,-,75,-,-,-
Cc1ccc(Cl)cc1NC1=C/C(=N\S(=O)(=O)c2cccs2)c2ccccc2C1=O,-,72!,-,-,85!,-
O=c1c(Br)ccc(Br)cc1Br,52.9,-,-,-,-,57.7
Cc1cnc(NC(=O)CCCc2nc3ccccc3s2)s1,-,-,83.5,-,-,-
C=CS(=O)(=O)c1ccc(Oc2ccc(S(=O)(=O)C=C)cc2)cc1,74.6,-,-,-,-,70.2
Cc1n[nH]c(=S)n1/N=C/c1ccccc1,-,-,-,-,-,-
O=C(Nc1ccc2cn[nH]c2c1)c1c(Cl)cccc1Cl,-,-,-,-,-,-
CCn1nc([N+](=O)[O-])c(C(C#N)c2nc3cc(C(F)(F)F)ccc3s2)c(Cl)c1=O (stereo not drawn),-,-,-,-,61.7,-
COc1ccc(N2CCN(C(=O)Oc3ccc([N+](=O)[O-])cc3)CC2)cc1,-,.,-,-,.,-
Cc1ccc2nc(NC(=O)CCCC(=O)O)sc2c1,-,-,-,-,-,56.8
SMILES,COUP-TFII inh,SRC1 inh,NR5A2 inv ag,GalR3 antag,NCOA3 inh,SRC2 inh
COCCn1c(C)cc(C(=O)COc2ccc(C)nc2[N+](=O)[O-])c1C,-,-,-,-,-,54
CCOC(=O)/C=C1\CN(Cc2cc(OC)c(OC)c(OC)c2)S(=O)(=O)c2ccccc21,-,-,-,-,-,-
O=C(CCC1CCCC1)Nc1ccc(C(=O)NCc2cccnc2)cc1,-,-,74.2,-,-,-
C[C@H](O)[C@@H]1CN2CCc3c([nH]c4cccc(-c5ccccc5)c34)[C@@H]2C[C@@H]1N(C)C(=O)c1ccco1,-,.,.,.,.,-
CN1CCCC2(CCCN(Cc3nc(Cc4cccc(C(F)(F)F)c4)no3)C2)C1 (stereo not drawn),-,-,-,-,-,-
O=C(/C(=C/c1ccc(Cl)cc1)c1nc2ccccc2[nH]1)c1cccs1,.,-,-,.,62,.
COc1ccc(Cn2cc(CN3CC=CS3(=O)=O)nn2)cc1,-,.,.,.,.,-
COc1cccc2c1C(=N)c1c(O)c3c(c(O)c1C2=O)CC(O)(C(C)=O)CC3OC1CC(N)C(O)C(C)O1 (stereo not drawn),.,-,-,.,-,.
COc1ccc(C(=O)C(CN2CCOCC2)c2ccccc2)cc1 (stereo not drawn),-,-,-,-,-,55.2
O=C(NCc1ccc(C(F)(F)F)cc1)c1ccc(-c2ccc(F)c(F)c2)c2ccoc12,-,-,-,-,-,-
COc1cccc(CNS(=O)(=O)c2cc(Br)ccc2Br)c1OC,-,.,.,-,.,-
O=C(Cc1ccc(Cl)cc1)c1c[nH]c(C(=O)NCc2cccnc2)c1,-,-,-,-,-,88.0
CC(C)(C)C(=O)OC12CCCN(C1)/C(=C/c1ccc(Cl)cc1)C2 (stereo not drawn),-,.,.,.,.,-
CC(C)(C)OC(=O)NCc1ccc(CNC(=O)c2nc[nH]c2C(=O)NCc2ccc(CNC(=O)OC(C)(C)C)cc2)cc1,47,-,-,-,-,-
CCOc1ccc(C(=O)CSCCC(=O)O)cc1,56,-,-,-,-,55
C=CCNC(=S)N/N=C(\C)c1ccccn1,-,-,100.5,-,-,-
O=C(O)c1ccc(N/N=C/c2ccc3c(c2)OCO3)cc1,-,-,-,-,-,56
O=C1C=CC2(C=C1)O[C@H](Cc1ccccc1)[C@@H](Cc1ccccc1)O2,99.6,-,-,-,-,53.6
C=CCN1[C@@H](C)[C@H](c2ccccc2)Oc2cccc(NCCc3ccccc3)c2S1(=O)=O,-,.,.,-,.,-
COC(=O)C1=C(C)N(Cc2ccccc2C(F)(F)F)C(=NCc2ccc(OC)cc2)NC1c1ccccc1C(F)(F)F (stereo not drawn),-,.,.,-,.,-
COc1ccc2ccccc2c1C=NNC(=O)c1cc(-c2ccc(C)cc2)n[nH]1,-,.,.,.,.,-
COc1cccc(C(NC(C)=O)c2ccc3cccnc3c2O)c1 (stereo not drawn),-,-,76.4,-,-,-
CCOC(=O)CNC(=O)N(C)[C@H]1C[C@H]2c3[nH]c4c(-c5ccccc5)cccc4c3CCN2C(=O)[C@H]1[C@H](C)O,-,.,.,-,.,-
Cc1ccc(-n2ncc3c2CCCC3NC(=O)CCC2=NNC(=O)CC2)cc1C (stereo not drawn),-,-,-,-,-,-
COC(=O)[C@]12C[C@H](CC(=O)N3CCN(C(=O)c4ccco4)CC3)C(=O)N(Cc3ccc(Cl)cc3Cl)C1=C[C@H](COCc1ccccc1)O[C@@H]2C,-,.,.,.,.,-
NC(=S)N/N=C/c1ccccc1,-,-,-,-,-,-
CNc1ccc2ncc(-c3ccc(OC)c(OC)c3)n2n1,-,77.7,-,-,-,58.6

# Screens as filed in PubChem.
